Laboratory results from PubChem BioAssay (NCI).
The panel holds about 79,000 compounds, 15% with a hit somewhere; the sample as a whole holds those more often. Active and inactive are the calls of the source. Cut-off read from the data, not from the text of the source: active = growth inhibition above about 70%; inactive = the rest.

Legend:
[1] = NCI Yeast Anticancer Drug Screen. Data for the wt1 strain (AID 149);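 note: 0% = growth of vehicle-treated wt1 cultures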; conditions: S. cerevisiae wt1 strain (SPY 50644) growth inhibition, active compounds read high
Outline: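 Measured: growth of wt1 yeast under compound versus vehicle treatment, reported as inhibition.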

[2] = NCI Yeast Anticancer Drug Screen. Data for the rad50EPP+ strain (AID 151);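 note: 0% = growth of vehicle-treated control cultures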; conditions: S. cerevisiae rad50 mutant strain, active compounds read high
Outline: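 Measured: growth inhibition of rad50EPP+ yeast. Reference: vehicle-treated controls. Screen uses strains with defined genetic alterations in DNA damage repair or cell cycle control.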

[3] = NCI Yeast Anticancer Drug Screen. Data for the mgt1 strain (AID 153); conditions: S. cerevisiae mgt1 mutant growth inhibition, active compounds read high
Outline: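 Compounds were applied to mgt1 mutant yeast, and growth was then compared against vehicle-treated control cultures to give percent inhibition.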

[4] = NCI Yeast Anticancer Drug Screen. Data for the rad50 strain (AID 155);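 note: 0% = growth of vehicle-only cultures of the same strain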; conditions: S. cerevisiae rad50 strain growth inhibition, active compounds read high
Outline: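 Growth of the mutant yeast was measured after compound exposure and referenced to vehicle-treated cultures.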

[5] = NCI Yeast Anticancer Drug Screen. Data for the mec2-1 strain (AID 157); conditions: S. cerevisiae mec2-1 strain, active compounds read high
Outline: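 Compounds were applied to mec2-1 yeast cells. Their growth was then compared with that of vehicle-treated cultures to give growth inhibition.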

[6] = NCI Yeast Anticancer Drug Screen. Data for the rad14 strain (AID 159);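 note: 0% = growth of vehicle-treated control cultures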; conditions: S. cerevisiae rad14 strain growth inhibition, active compounds read high
Outline: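 Here, inhibition of yeast growth was measured after compound exposure, using a strain with a genetic defect in DNA damage repair and vehicle-treated cultures as the reference.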

[7] = NCI Yeast Anticancer Drug Screen. Data for the sgs1 mgt1 strain (AID 161);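 note: 0% = growth of cultures given vehicle only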; conditions: S. cerevisiae sgs1 mgt1 strain, active compounds read high
Outline: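 This yeast growth screen uses a strain with defined DNA-repair lesions; compound-treated growth is compared with vehicle-treated growth.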

[8] = NCI Yeast Anticancer Drug Screen. Data for the CLN2oe strain (AID 163);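 note: 0% = growth of vehicle-only control cultures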; conditions: S. cerevisiae CLN2oe strain, active compounds read high
Outline: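 Cells of an engineered yeast line with disturbed cell-cycle regulation are treated with compound. Inhibition of growth is then calculated relative to the vehicle-treated reference.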

[9] = NCI Yeast Anticancer Drug Screen. Data for the cln2 rad14 strain (AID 165);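 note: 0% = growth equal to vehicle treated cultures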; conditions: S. cerevisiae cln2 rad14 strain, active compounds read high
Outline: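 Strain: cln2 rad14 yeast, altered in cell cycle control and DNA damage repair. Read-out: growth inhibition vs vehicle.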

[10] = NCI Yeast Anticancer Drug Screen. Data for the bub3 strain (AID 167); conditions: S. cerevisiae bub3 mutant strain, active compounds read high
Outline: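 Whole-cell yeast assay. The mutant strain was incubated with compounds, and growth inhibition was determined by comparison with vehicle-treated cells.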

[11] = NCI Yeast Anticancer Drug Screen. Data for the wt2 strain (AID 169);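 note: 0% = growth of vehicle-treated yeast cultures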; conditions: S. cerevisiae wt2 strain growth inhibition, active compounds read high
Outline: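 Growth of compound-treated yeast is measured and expressed as inhibition relative to vehicle-only controls.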

[12] = NCI Yeast Anticancer Drug Screen. Data for the mlh1 strain (AID 171);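 note: 0% = growth of vehicle-treated control cultures of the same strain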; conditions: S. cerevisiae mlh1 strain growth inhibition, active compounds read high
Outline: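 Test agents were incubated with yeast bearing a defined DNA damage repair or cell cycle control alteration; values are growth inhibition normalised to vehicle-treated cultures.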

[13] = NCI Yeast Anticancer Drug Screen. Data for the sgs1 strain (AID 173);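 note: 0% = growth of vehicle-only control cultures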; conditions: S. cerevisiae sgs1 mutant, active compounds read high
Outline: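 Strain with an altered DNA repair or cell cycle pathway exposed to compound. Growth then measured. Value = inhibition versus vehicle control.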

[14] = NCI Yeast Anticancer Drug Screen. Data for the mlh1 rad18 strain (AID 175); conditions: S. cerevisiae mlh1 rad18 strain growth inhibition, active compounds read high
Outline: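 A repair-deficient yeast strain is exposed to test compound, and growth is scored relative to vehicle-treated controls.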

[15] = NCI Yeast Anticancer Drug Screen. Data for the rad18 strain (AID 177); conditions: S. cerevisiae rad18 mutant growth inhibition, active compounds read high
Outline: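 DNA-repair-defective yeast; compound treatment; growth inhibition scored against vehicle.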

[16] = at 5.0 µM (retest, dose inferred, filed as 0.5)
[17] = at 50.0 µM (retest, dose inferred, filed as 5.0)

Measured: growth inhibition

CC1CN=C(Nc2ccccc2)S1 (stereo not drawn)
inactive: [1]; at 1.2 µM -15% | [1]; at 3.7 µM -5% | [1]; at 11.0 µM -21% | [1]; at 33.0 µM -25% | [1]; at 100.0 µM -32% | [2]; at 1.2 µM -52% | [2]; at 3.7 µM -46% | [2]; at 11.0 µM -49% | [2]; at 33.0 µM -72% | [2]; at 100.0 µM -54% | [3]; at 1.2 µM -57% | [3]; at 3.7 µM -76% | [3]; at 11.0 µM -54% | [3]; at 33.0 µM -51% | [3]; at 100.0 µM -60% | [4]; at 1.2 µM -5% | [4]; at 3.7 µM 12% | [4]; at 11.0 µM -7% | [4]; at 33.0 µM 3% | [4]; at 100.0 µM -17% | [5]; at 1.2 µM -49% | [5]; at 3.7 µM -67% | [5]; at 11.0 µM -80% | [5]; at 33.0 µM -40% | [5]; at 100.0 µM -60% | [6]; at 1.2 µM -49% | [6]; at 3.7 µM -54% | [6]; at 11.0 µM -58% | [6]; at 33.0 µM -51% | [6]; at 100.0 µM -41% | [7]; [16] 2% | [7]; [17] 6% | [8]; at 1.2 µM -14% | [8]; at 3.7 µM -15% | [8]; at 11.0 µM -7% | [8]; at 33.0 µM -2% | [8]; at 100.0 µM 10% | [9]; [16] 16% | [9]; [17] 37% | [10]; at 1.2 µM -26% | [10]; at 3.7 µM -20% | [10]; [16] 26% | [10]; at 11.0 µM -41% | [10]; at 33.0 µM -25% | [10]; [17] 9% | [10]; at 100.0 µM -46% | [11]; at 1.2 µM -31% | [11]; at 3.7 µM -15% | [11]; at 11.0 µM -21% | [11]; at 33.0 µM -24% | [11]; at 100.0 µM -13% | [12]; at 1.2 µM -8% | [12]; at 3.7 µM -7% | [12]; at 11.0 µM -14% | [12]; at 33.0 µM -32% | [12]; at 100.0 µM -24% | [13]; at 1.2 µM -29% | [13]; at 3.7 µM -36% | [13]; at 11.0 µM -40% | [13]; at 33.0 µM -23% | [13]; at 100.0 µM -40% | [15]; at 1.2 µM -50% | [15]; at 3.7 µM -54% | [15]; at 11.0 µM -51% | [15]; at 33.0 µM -58% | [15]; at 100.0 µM -42%
active: [4]; [16] 100% | [4]; [17] 100% | [4]; at 50.0 µM 78.5% | [5]; [16] 100% | [5]; [17] 100% | [5]; at 50.0 µM 88.8% | [7]; at 50.0 µM 89.2% | [9]; at 50.0 µM 90.3% | [10]; at 50.0 µM 87.4% | [14]; [16] 100% | [14]; [17] 100% | [14]; at 50.0 µM 81.6%
